# Results: the supplement of paper PMC3334620
# Whole data set: some 33,000 sequences, median “E-score (-0.5 to 0.5)” near -0.011, cut for the highest 2% near 0.28. The entries come from a sample that favours the highest values as a whole.
# Target: T1, Gcr1 (UniProt P07261)
# T1 sequence: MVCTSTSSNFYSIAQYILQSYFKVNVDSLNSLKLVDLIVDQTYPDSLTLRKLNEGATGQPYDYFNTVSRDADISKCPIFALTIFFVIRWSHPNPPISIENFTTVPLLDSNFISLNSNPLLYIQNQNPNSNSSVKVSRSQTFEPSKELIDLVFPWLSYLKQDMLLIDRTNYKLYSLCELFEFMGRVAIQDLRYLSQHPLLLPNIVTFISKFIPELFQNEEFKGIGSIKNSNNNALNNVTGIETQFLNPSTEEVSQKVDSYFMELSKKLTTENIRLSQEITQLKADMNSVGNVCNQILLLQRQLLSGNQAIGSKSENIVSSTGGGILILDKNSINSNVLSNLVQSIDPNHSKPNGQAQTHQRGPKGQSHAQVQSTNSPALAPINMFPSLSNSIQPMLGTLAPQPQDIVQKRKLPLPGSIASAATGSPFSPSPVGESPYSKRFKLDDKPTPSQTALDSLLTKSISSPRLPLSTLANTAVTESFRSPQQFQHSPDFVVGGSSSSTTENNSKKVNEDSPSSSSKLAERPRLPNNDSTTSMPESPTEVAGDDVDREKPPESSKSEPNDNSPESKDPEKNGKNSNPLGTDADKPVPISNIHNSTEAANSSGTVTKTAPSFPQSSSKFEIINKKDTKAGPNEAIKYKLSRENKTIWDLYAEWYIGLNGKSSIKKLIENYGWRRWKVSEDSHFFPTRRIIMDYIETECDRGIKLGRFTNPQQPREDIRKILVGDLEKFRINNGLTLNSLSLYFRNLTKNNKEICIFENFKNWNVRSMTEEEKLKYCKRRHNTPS
# Test: PBM E-score (8-mer binding enrichment) (E-score (-0.5 to 0.5)); higher = stronger / more preferred TF binding
# Conditions: protein concentration: 100 nM; construct: GST-full length
# In short: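 Yeast transcription factors, full-length or as DNA-binding domains, were expressed with a GST tag using PURExpress in vitro transcription/translation. At about 100-200 nM they were applied to universal all-10-mer Agilent arrays, double-stranded by primer extension on fresh or once-stripped slides. Fluorescent anti-GST detected bound protein, and masliner normalised the scans. E-scores for ungapped eight-base words, pooled with reverse complements, came from the Universal PBM Analysis Suite.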
row,Sequence,PBM E-score
1,CGATCCAC,-0.153
2,CCGGATTC,0.313
3,AGCCGTGG,-0.108
4,CATCGACG,-0.0993
5,ACCAGAAA,0.0905
6,CTCAGAAA,-0.133
7,ACAGCAGC,0.288
8,ATATGCGA,0.0152
9,ATTTGTCC,-0.109
10,CAAGAATA,0.19
11,CAATTTGG,0.222
12,GAAAACGC,-0.167
13,AGGCCGCC,0.292
14,AGCATAAT,-0.00272
15,CGCTGCCG,0.175
16,AGTGGAGC,0.32
17,GAGGCGCA,0.0503
18,CGGCACCC,0.381
19,CCGTCCCC,0.00017
20,AGTGGAGG,0.082
21,ATACCTGC,0.115
22,GACATCCC,0.0126

row,Sequence,PBM E-score
1,CCTGAGAG,-0.131
2,ACTTCCAT,0.145
3,AGGCTTCC,0.436
4,ACATCCCA,0.0139
5,ACTGTCTC,-0.0499
6,ATGCCGGA,0.215
7,AGCTTACG,0.0302
8,CCTAAAGG,0.0292
9,CAATCGGG,0.0633
10,CCAAAGGC,-0.185
11,ACTTCCTG,0.319
12,AGCAACCA,0.349
13,CCAGAAGA,0.187
14,ACTTCTAA,0.0859
15,CTCCGGGA,0.00075
16,ACAGCTTA,-0.0153
17,CGAGCCTC,-0.0914
18,GCGAAGAC,-0.133
19,CCCACAAA,0.305
20,GGCTTCTA,0.297
21,CAGAGAAA,-0.0752
22,ACCTCTAA,0.16

row,Sequence,PBM E-score
1,CTACTATC,0.146
2,GCCTCCAC,-0.0325
3,AGTGCTTC,-0.0411
4,ACGTCTCC,0.101
5,AACAGGAC,0.162
6,GATACCAC,0.329
7,AGACGAAT,0.0336
8,CTGGCTTC,0.362
9,AATTAGGT,0.0846
10,ATATAGAG,0.133
11,GGTGCCGA,0.285
12,GTTTGGAA,0.202
13,AATGGCGC,0.253
14,AAAATGGA,0.142
15,AGCTAGGA,0.0251
16,GAATGCTA,-0.121
17,AGGCCCCG,0.0239
18,AGTAACTC,-0.155
19,GGCCCGCA,-0.0485
20,CTCTAAAC,0.0413
21,TAGAACCA,0.0906
22,CCATATCG,0.05

row,Sequence,PBM E-score
1,AAAATCCA,-0.012
2,AACGTCCT,0.043
3,TCCCGCAA,0.0539
4,CAGTGCCA,-0.0969
5,ACTGGAGG,0.206
6,AATGCCCG,-0.207
7,CTGCGCCA,-0.135
8,CGCTTCGA,-0.0778
9,AGGAAGCG,0.354
10,AGCAGCAA,0.0994
11,ACACCTTA,0.0539
12,CCGCATCC,0.31
13,CGGGTGCC,0.377
14,CGCAGCGA,0.22
15,CCCAGAAG,0.233
16,AGATTCCA,0.426
17,AGTTCCTG,0.0262
18,GGAGCGGA,0.187
19,CCTGCGTA,0.0119
20,CGGGAGAC,0.036
